Source: the supplement of paper PMC13380429

Tested on: Vero E6 infected with SARS-CoV-2
Test: inhibition of SARS-CoV-2 cytopathic effect; higher = more antiviral protection, active = above 15
Conditions: 48 h

Measured: inhibition of SARS-CoV-2 cytopathic effect

CC(=O)OCC1=C(C(=O)O)N2C(=O)[C@@H](N)[C@H]2SC1 [7-aminocephalosporanic-acid]
inactive: 1 nM -5.97% | 8.33 nM -2.34% | 100 nM -5.2% | 833.33 nM -0.34% | 10000 nM 3.59%

Cc1cn(C[C@H](N)C(=O)O)c(=O)n(Cc2ccsc2C(=O)O)c1=O
inactive: 1 nM 1.18% | 8.33 nM 1.91% | 100 nM -1.21% | 833.33 nM 0.03% | 10000 nM 2.18%

Cn1c(=O)c2c(ncn2CC(=O)Nc2ccc(-c3ccccc3)nn2)n(C)c1=O
inactive: 1 nM 2.25% | 8.33 nM 0.06% | 100 nM 1.35% | 833.33 nM 4.8% | 10000 nM 7.55%

O=C(Oc1ccc(Br)cc1)N1CCN2CCC1CC2
inactive: 1 nM 1.3% | 8.33 nM 1.31% | 100 nM 4.76% | 833.33 nM 1.51% | 10000 nM 0.59%

Cc1cccc(-c2[nH]c(C(C)(C)C)nc2-c2ccc3nccnc3c2)n1
inactive: 1 nM 3.48% | 8.33 nM -0.18% | 100 nM 0.8% | 833.33 nM 0.91% | 10000 nM 1.69%

CCc1c(-c2ccccc2)c(-c2ccccc2)nn1-c1ccccc1-c1cccc(OCC(=O)O)c1
inactive: 1 nM -2.24% | 8.33 nM 3.84% | 100 nM 0.2% | 833.33 nM 0.13% | 10000 nM -0.58%

CCN(CC)C(=O)N[C@H]1C=C2c3cccc4[nH]cc(c34)C[C@H]2N(C)C1 [lisuride]
inactive: 1 nM -0.02% | 8.33 nM 2.67% | 100 nM 0.39% | 833.33 nM 7.27% | 10000 nM -0.37%
